This is an account of results in PubChem BioAssay (EPA / NIEHS).

Each structure is given as a SMILES string. Calls of active or inactive are those of the source. The calls were made as follows: active = hit-call score of the fitted dose curve at least 0.9, where 1 is the maximum; inactive = score below 0.9.

Read-out in the assay: ABC Transporter (ABCC3), ABCC3 (gene 8714)
Put plainly: LTEA_HepaRG_ABCC3: Life Technologies and Expression Analysis (LTEA) Assay for ABC Transporter (ABCC3) using HepaRG (AID 2283462). As to conditions: mRNA level, 48 h; actives raise or lower the signal. As to the method:
LTEA_HepaRG is a cell based, multiplexed-readout assay that uses HepaRG, a human liver cell line, with measurements taken at 48 hours after chemical dosing on a 96-well plate.LTEA_HepaRG_ABCC3 is one of 102 assay component(s) measured in the LTEA HepaRG cell culture assay. It is a marker of NR mediated transport.Data from the assay component LTEA_HepaRG_ABCC3 was analyzed into 1 endpoint. This assay endpoint, LTEA_HepaRG_ABCC3, was analyzed with bidirectional fitting relative to DMSO as the negative control and baseline of activity. Using a type of inducible reporter, measures of mRNA induction for gain or loss-of-signal activity can be used to understand regulation of transcription factor activity. To generalize the intended target to other relatable targets, this assay endpoint is annotated to the transporter intended target family, where the subfamily is ABC transporter.
A total of 1060 chemcials from the ToxCast library were tested in eight-point concentration-response experiments. Cell culture and cytotoxicity assays were conducted at Thermo Fisher Scientific's Custom Services facility (Madison, WI). A single lot of human HepaRG cells (Thermo Fisher Scientific, Frederick, MD) was used for the cell culture experiments. 96-well format collagen type I coated plates of human HepaRG cells were prepared using established methods. Briefly, cryopreserved HepaRG cells were thawed, plated at a density of approximately 100,000 cells/well in HepaRG Thaw, Plate, and General Purpose media (HPRG770, Thermo Fisher Scientific), and incubated for 48 hours. 0.5% DMSO was selected as vehicle control to balance the requisite need of DMSO in HepaRG cultures to maintain differentiation (for example, baseline metabolism, proportions of hepatocytes vs. cholangiocytes), while enabling further hepatic receptor pathway activation (for example, PXR and CAR) in response to chemical exposure. 48 hours after plating, the culture medium was replaced with HepaRG Serum-Free Incudtion Media. Cells were exposed to each test chemical in duplicate and maintained in CO2 incubators for another 48 hours. Chemical plates were thawed to room temperature and 200x concentrations of treatment groups were prepared. 8-point conentration-reponse curves were made with the highest exposure at 100 uM, followed by half-log dilutions, all in 0.5% DMSO. Each test plate contained variouse controls, induction positive controls (1mM phenobarbital), cytotoxicity positive controls ([…] aflatoxin B1), vehicle controls (0.5% DMSO), and total lysis controls (0.5% DMSO). Cell morphology images were taken using an Essen IncuCyte FLR automated microscope, with six 96-well plates imaged in about 24 minutes. Images were captured and exported and JPEG files. Spent culture media was transfered to black-well plates for the LDH assay, and remaining media was sorted at -80 C for later use. Cells were treated with RLT buffer and frozen until shipped for gene expression analysis. Total RNA was isolated from the cell suspension in 75 uL of Buffer RLT (Qiagen, Germantown, MD 20874) by Quintiles/Expression Analysis (Durham, NC) using a custom isolation procedure. Total RNA from each plate well was transferred to a preamplification plate. Fluidigm's 96.96 Dynamic ArrayTM (Fluidigm, Amsterdam, the Netherlands) technology was used for gene expression analyses by quantitative reverse transcription polymerase chain reaction (qRT-PCR, performed by Quintiles/Expression Analysis, Durham, NC)89. Standard TaqManTM Assays (Applied Biosystems/ThermoFisher Scientific, Foster City, CA) were used to assess the expression of 93 genes selected based on their selectivity and sensitivity to important hepatic receptors known to be modulated by environmental chemicals; importance in human hepatocyte functionality; and hepatotoxicity. […]
Consider `CC#C[C@]1(O)CC[C@H]2[C@@H]3CCC4=CC(=O)CCC4=C3[C@@H](c3ccc(N(C)C)cc3)C[C@@]21C`, for which the compound was called inactive.

On to `OCCC(F)(F)C(F)(F)C(F)(F)C(F)(F)C(F)(F)C(F)(F)F`, for which the call was inactive.

As for `CN(C)C=O`, the outcome was inactive.

Turning to `CCCCCCC(=O)O`, the call was inactive.

As to `CCCCC(CC)COC(=O)CCCCC(=O)OCC(CC)CCCC` (stereo not given), the compound was classed as inactive.

Take `COC(=O)CCCCC(=O)OC`: the compound was called inactive.

`CCCCC(CC)COC(=O)CCCCC(=O)OCc1ccccc1` (stereo not given): the compound was classed as inactive.

As to `CCCCCCCCC(=O)O`, the compound was called inactive.

Consider `CC(C)(C)c1ccc(O)c(C(C)(C)C)c1`, for which the compound was called inactive.

As to `CCc1nn(C2CCCCC2)c2cc(C3(C#N)CCC(C(=O)O)CC3)ccc12` (stereo not given), the outcome was inactive.

In the case of `c1ccc2cc3c(ccc4ccccc43)cc2c1`, the compound was called inactive.

As for `CN1CCC[C@H]1c1cccnc1`, the outcome was inactive.

Regarding `O=[N+]([O-])c1ccc(O)cc1`, the outcome was inactive.

Take `CCCCCCCCOC(=O)CCCCCCCCC(=O)OCCCCCCCC`: the compound was classed as inactive.

For `CC(C)(C)CC(C)(C)c1ccc(O)c(-n2nc3ccccc3n2)c1`, the compound was called inactive.

In the case of `C[C@@H]1C[C@H]2[C@@H]3CCC4=CC(=O)C=C[C@]4(C)[C@@]3(F)[C@@H](O)C[C@]2(C)[C@@]1(O)C(=O)COP(=O)(O)O`, the outcome was inactive.

For `CC1=C(/C=C/C(C)=C/C=C/C(C)=C/C(=O)O)C(C)(C)CCC1`, the outcome was inactive.

Take `CC(=O)NC1(c2cccc(F)c2)CCN(CC[C@@]2(c3ccc(Cl)c(Cl)c3)CN(c3ccccc3)C(=O)CO2)CC1`: the result was inactive.

In the case of `O=C(O)Cc1cc(I)c(Oc2cc(I)c(O)c(I)c2)c(I)c1`, the concentration at half-maximal activity (AC50) (usually the midpoint of the concentration-response curve, whichever way the signal moves) was 52.4 µM (active).

With `OC1CCCCC1`, the compound was classed as inactive.

Consider `Cc1cc(C)c(O)c(C)c1`, for which the result was inactive.

With `CCCOc1sc(C(=O)N2CCC(c3cc(CN)ccc3F)CC2)c(C)c1Br`, the compound was called inactive.

Consider `CC(C)CCCCCCOC(=O)CCCCC(=O)OCCCCCCC(C)C`, for which the compound was classed as inactive.

With `CCc1ccc(CCOc2ccc(CC3SC(=O)NC3=O)cc2)nc1` (stereo not given), the compound was called inactive.

As for `Nc1cccc2c(N)cccc12`, the compound was classed as inactive.

Turning to `CCC(C)(C)C1CCC(O)CC1` (stereo not given), the call was inactive.

Turning to `c1ccc2c(c1)ccc1ccccc12`, the call was inactive.

Turning to `CCOC(=O)CC(O)(CC(=O)OCC)C(=O)OCC`, the outcome was inactive.

For `C=C(C)C(=O)OCCC(F)(F)C(F)(F)C(F)(F)C(F)(F)C(F)(F)C(F)(F)F`, the compound was classed as inactive.

For `Oc1cccc(O)c1`, the result was inactive.

As to `CC(=O)CC(C)(C)O`, the outcome was inactive.

With `CCC(=C(c1ccc(O)cc1)c1ccc(OCCN(C)C)cc1)c1ccccc1`, the AC50 is 82.1 µM (active).

On to `COCC(C)OCC(C)O` (stereo not given), for which the call was inactive.

On to `CCCCCCCCCCCCc1ccccc1S(=O)(=O)O`, for which the result was inactive.

Consider `COCC(C)O` (stereo not given), for which the outcome was inactive.

On to `NC(=O)N(O)[C@@H]1C=C[C@H](Oc2cccc(Oc3ccc(F)cc3)c2)C1`, for which the concentration at half-maximal activity (AC50) is 21.1 µM (active).

For the compound `OC1CCC(C2CCCCC2)CC1` (stereo not given), the call was inactive.

Consider `CN1CCN(c2ccccc2/C=C2\SCCN(c3ccc(Cl)c(Cl)c3)C2=O)CC1`, for which the AC50 is 11.5 µM (active).

With `O=c1c(-c2ccc(O)cc2)coc2cc(O)ccc12`, the compound was called inactive.

For `O=C(O)c1ccccc1C(c1ccc(O)cc1)c1ccc(O)cc1`, the result was inactive.
